About 1,700 (3.3%) of roughly 52,000 compounds were called active. Only a selection was taken, and actives are over-represented in it overall. A number with no mark means an inactive call. Cut-off read from the data, not from the text of the source: active = survival mostly below about 52% (no sharp cut-off); inactive = mostly above about 56%.
The compounds below were run on Wild type (assay: S. aureus survival, RN4220 and DeltatarO strains – OD600, teichoic acid synthesis inhibitors, primary screen (AID 463173)). Conditions: S. aureus RN4220 wild type/DeltatarO growth, OD600, 18 h, hits give low values, screened at 18.75 µg/mL (by protocol).

Compound | survival
CCc1ccc(NC(=O)Cn2c(=O)n(CCC(=O)NCCc3ccc(OC)c(OC)c3)c(=O)c3ccccc32)cc1 | 102%
CCOc1cccc(NC(=O)c2ccc(F)c(S(=O)(=O)N(CC)c3cccc(C)c3)c2)c1 | 82%
COc1ccc2c(c1)N(C)/C(=C1/SC(=S)N(C)C1=O)S2 | 122%
Clc1ccc(NCc2nc3ccccc3n2CCOc2ccccc2)cc1 | 74%
Cc1ccc(Cn2c(CCNC(=O)C(C)C)nc3ccccc32)cc1 | 81%
CCOC(=O)C1CCN(c2ncnc3c2nnn3C)CC1 | 10% (active)
CC(C)c1ccc2occ(CC(=O)Nc3cccc(C(F)(F)F)c3)c2c1 | 0% (active)
Cc1c(Cl)cccc1-n1ncc(C(=O)N2CCN(C)CC2)c1C1CCN(C(=O)OC(C)(C)C)CC1 | 87%
COC(=O)c1c(NC(=O)/C(C#N)=C/c2ccccc2)sc2c1C(C(=O)OC)CC2 (configuration not stated) | 82%
COC(=O)c1cc2oc(C)cc2n1Cc1cc(C)ccc1C | -2% (active)
CCOc1ccc(CNC(=O)c2ccc3c(c2)nc2n3CCC(C)C2)cc1OC (configuration not stated) | 73%
CN(C)S(=O)(=O)c1ccc(S(=O)(=O)N2CCC(c3nc4c(nnn4Cc4cccc(F)c4)c(=O)[nH]3)CC2)cc1 | 113%
Cc1ccc(Cl)cc1NC(=O)c1ccc(-c2nc(CSc3ccccc3)c(C)o2)cc1 | 55%
CC1=C(c2ccc(C)c(C)c2)S(=O)(=O)N=C1N1CCC(C(=O)N2CCCCC2)CC1 | 129%
COc1ccc(Nc2ncnc3c2nc2n3CCCC2)cc1Cl | 59%
Fc1ccccc1Nc1ncnc2c1nc1n2CCCCC1 | 74%
Cc1nc2c(C(=O)NCCc3ccc(Cl)cc3)cnn2c(C)c1Cc1c(F)cccc1Cl | 59%
COc1ccc(NC(=O)c2c(NCc3cccc(OC)c3)sc3c2CCC3)cc1 | 65%
Cc1ccc(C(C)C)c(OCCn2cc(C(=O)c3ccco3)c3ccccc32)c1 | 30%
COc1cccc(OCc2nc3ccccc3n2Cc2ccccc2C)c1 | 87%
COc1ccc(N2CCN(c3oc(/C=C/c4cccc(OC)c4)nc3C#N)CC2)cc1 | 83%
CC(C)c1ccc(NS(=O)(=O)c2ccc3[nH]cc(C(=O)NC4CCCCC4)c(=O)c3c2)cc1 | 13%
CCCCOc1ccc(C2(C(=O)O)CCCC2)cc1 | 105%
CCn1cc(C(=O)NCC(C)C)c(=O)c2cc(F)c(N3CCN(C(=O)c4ccco4)CC3)cc21 | 107%
Cc1ccc(NC(=O)C(=O)NCCc2sc(-c3ccc(Cl)cc3)nc2C)cc1C | 126%

Compound | survival
CCOc1ccc(NC(=O)CN2CCSc3ccc(S(=O)(=O)N4CCCC4)cc32)cc1 | 67%
Cc1ccc(NC(=O)c2cc(S(=O)(=O)NCCC3=CCCCC3)ccc2F)cc1C | -3% (active)
COc1cccc(NC(=O)CCc2nnc3n(CC(C)C)c(=O)c4ccccc4n23)c1 | 92%
Cc1ccccc1NC(=O)Cn1c(=O)n(CCCC(=O)NCc2ccc3c(c2)OCO3)c(=O)c2ccccc21 | 91%
CCCCN(CC)CCNC(=O)CCn1cnc2onc(-c3ccc(F)cc3)c2c1=O | 72%
CCCNC(=O)CCCN1C(=O)CCn2nc(-c3cccn3C)cc21 | 71%
CC1Cc2cc(S(=O)(=O)N(C)c3ccc(Br)cc3)ccc2N1C(=O)C1CC1 (configuration not stated) | 106%
COc1cccc(NC(=O)N(Cc2cn(C)c3ccccc23)C2CCCCCC2)c1 | 0% (active)
COc1ccccc1N1CCN(c2nc(-c3ccc(C)cc3)nc3ccccc23)CC1 | 72%
COc1ccc(-c2nc3ccccc3o2)cc1NC(=O)CSc1ccc(Cl)cc1 | 73%
O=C(COc1ccccc1)NCc1ccc2c(c1)CCN2C(=O)c1ccc(Cl)cc1 | 82%
Cc1c(Cl)cccc1NC(=O)C1CCN(c2ncnc3c2nc2n3CCCCC2)CC1 | 129%
O=C(NCC1CCN(Cc2cccc(Cl)c2)CC1)Nc1ccc(F)c(Cl)c1 | 14% (active)
CC(C)c1ccc(Nc2c(-c3ccsc3)nc3ccc(Cl)cn23)cc1 | 95%
COc1cc(OC)c(Nc2c3c(nc4nc(-c5cccs5)nn24)CCCC3)cc1Cl | 85%
CNC(=S)N(Cc1cccnc1)Cc1cc2cc(OC)ccc2[nH]c1=O | 112%
COc1ccc(Cn2ccc3nc(C)c(C(=O)Nc4ccc(OC)cc4OC)cc3c2=O)cc1 | 0% (active)
CCC12C=CCN3CCC4(c5ccc(OC)cc5NC4C(O)(C(=O)OC)C1OC(C)=O)C32 (configuration not stated) | 100%
COc1ccc(-n2ccnc(NCc3ccccc3OC)c2=O)cc1 | 85%
CCc1ccc(N2C(=O)CSC23C(=O)N(Cc2ccc(C)cc2)c2ccccc23)cc1 (configuration not stated) | 66%
CCOC(=O)CC(NC(=O)CCc1c(C)nc2c(c1C)c(=O)n(C)c(=O)n2C)c1ccc(OCC)c(OC)c1 (configuration not stated) | 82%
COc1ccc(-c2nc(CSCC(=O)N3CCN(c4ccccc4F)CC3)c(C)o2)cc1 | 24%
Cc1cccc(CN2C(=O)CC(c3ccc(Cl)cc3)c3c(C)nn(-c4nc(C)cc(C)n4)c32)c1 (configuration not stated) | 76%
O=C(NCc1ccc(Cl)cc1)C(=O)NCC(c1cccs1)S(=O)(=O)c1ccc(Cl)cc1 (configuration not stated) | 58%
COC(=O)c1cc(S(=O)(=O)N2CCN(c3cc(Cl)ccc3C)CC2)c[nH]1 | 8% (active)

Compound | survival
Cc1ccc2c(c1C)NC(=O)CC2c1ccc(Cl)cc1Cl (configuration not stated) | 1% (active)
Cc1ccc(CSc2ccc3nnc(CCNS(=O)(=O)c4ccc(C)cc4)n3n2)cc1 | 82%
O=C1CCCc2cc(S(=O)(=O)NCC3CCC(C(=O)NCc4ccc(F)cc4)CC3)ccc2N1 (configuration not stated) | 93%
COc1ccc(N2CC(C(=O)NC3=NCCS3)CC2=O)cc1 (configuration not stated) | 102%
COC(=O)c1c(NC(=O)CCCOc2ccc(C)cc2)sc2c1CCCC2 | 3% (active)
CN(C)c1ccc(CNC(=O)c2ccc3nc(CCc4ccccc4)oc3c2)cc1 | 78%
CCCC(C(=O)Nc1cc(C)c(Cl)cc1OC)N1Cc2ccccc2C1=O (configuration not stated) | 71%
CN(C(=O)c1c[nH]c2ccc(S(=O)(=O)Nc3cccc(C(F)(F)F)c3)cc2c1=O)C1CCCCC1 | 71%
Cc1ccc(C(C)C)c(OCC(O)CN2CCN(c3ccccc3F)CC2)c1 (configuration not stated) | -3% (active)
CCCn1c2ccccc2c2cnn(CC(=O)N3CCC(C(=O)OCC)CC3)c(=O)c21 | 87%
CCc1ccc(NC(=O)C2CCN(c3nc(-c4ccc(OC)cc4)no3)CC2)cc1 | 66%
COc1cc([N+](=O)[O-])ccc1NC(=O)N1CCN(c2cc(-c3noc(C)n3)ccc2C)CC1 | 78%
Cc1ccc(Cn2c(=O)n(CCc3ccccc3)c(=O)c3c(C)c(C)sc32)cc1 | 22% (active)
CCc1c(C)nc(SCc2nc(-c3ccccc3)no2)[nH]c1=O | 118%
Cc1cc(O)c(C(c2ccccc2)N2CCCCC2)c(=O)n1Cc1ccco1 (configuration not stated) | 77%
Cc1nonc1C(=O)NCC(=O)O | 91%
Cc1ccc(N2C(=O)CS(=O)(=O)C23C(=O)N(Cc2cccc(F)c2)c2ccccc23)cc1Cl (configuration not stated) | 75%
O=C(Nc1ccc(Cl)cc1C(F)(F)F)c1cc(S(=O)(=O)NCc2ccccc2)ccc1F | 134%
Fc1ccc(Nc2c3c(nc4ccccc24)CCC3)cc1 | 70%
CCCn1c2ccccc2c2cnn(CC(=O)NCCc3ccc(OCC)cc3)c(=O)c21 | -6% (active)
CCOC(=O)c1ccc(NC(=O)CC2C(=O)N(c3ccc(F)cc3)C(=O)N2Cc2ccc(C)cc2)cc1 (configuration not stated) | 61%
CCSc1nnc2n(-c3cccc(C)c3)c(=O)c3c4c(sc3n12)CCCC4 | 81%
Cn1c(=O)n(-c2cccc(Cl)c2)c(=O)c2sc3ccccc3c21 | 71%
O=C(CN(C1CCCCC1)S(=O)(=O)c1ccccc1)N1CCCCC1 | 101%
Cc1ccc2oc(=O)n(CCCOc3ccccc3Cl)c2c1 | -10% (active)

Compound | survival
O=C(Nc1cccc(Cl)c1)C(Cc1ccccc1)n1cccc1 (configuration not stated) | 8% (active)
COc1ccc2c(c1)c1c(c(=O)n(-c3cccc(Cl)c3)c(=O)n1CC(=O)N1CCCC1)n2C | 73%
O=c1c(=O)n(-c2ccccc2)ccn1Cc1cccc(C(F)(F)F)c1 | 108%
CC1CCN(CC(=O)N2CCCc3c2c(=O)oc2ccc(OCc4ccccc4)cc32)CC1 | 86%
COc1ccc2oc(=O)c(C(=O)Nc3cccc(C(=O)O)c3)cc2c1 | 68%
COc1ccc(C(=O)Nc2nc3c(s2)Cc2cc(OC)ccc2-3)cc1 | 72%
Cn1c(=O)c2c(nc3n(-c4ccc(O)cc4)c(-c4ccc(Br)cc4)cn23)n(C)c1=O | 142%
CCCCc1nn2c(=O)cc(COC(=O)C3CCCCC3)nc2s1 | 70%
O=S(=O)(Nc1ccc(O)c(Sc2nc3ccccc3s2)c1)c1cc(Cl)ccc1Cl | 0% (active)
CCOc1ccc(OCC)c(NC(=O)c2cnn(-c3ccc(F)cc3)c2C2CCN(C(=O)OC(C)(C)C)CC2)c1 | 14% (active)
COc1cc(NS(=O)(=O)c2c(C)nc3sc(C)c(C)n3c2=O)cc(OC)c1 | 90%
CCOC(=O)N1CCN(C(=O)CN(c2cccc(Cl)c2)S(=O)(=O)c2ccccc2)CC1 | 63%
COc1ccc2c(c1)c1c(c(=O)n(CCc3ccccc3)c(=O)n1Cc1cccc(F)c1)n2C | 63%
Cc1cccc(NC(=O)c2c(NC(=O)c3cccs3)sc3c2CCC(C)C3)c1 (configuration not stated) | 75%
CCCCn1c(SCC(=O)c2ccccc2)nc2c(sc3ccccc32)c1=O | -1% (active)
Cc1ccc(NC(=O)CN2C(=O)C(C)(C)c3ccccc32)cc1 | 77%
CCOc1ccc(CNC(=O)C2CCN(Cc3cc4ccccc4n3Cc3ccccc3C)CC2)cc1 | 60%
O=C(CCC1CCCC1)N1CCN(C(=O)Cc2ccccc2)CC1 | 94%
O=S(=O)(Nc1ccc(-c2ccc(N3CCCC3)nn2)cc1)c1ccc(OC(F)(F)F)cc1 | -6% (active)
CCn1cc(C(=O)NCCc2ccccc2)c(=O)c2cc(S(=O)(=O)N3CCOCC3)ccc21 | 85%
C=CCc1ccccc1OCCSc1nc(-c2ccccc2F)nc2cc(=O)[nH]n12 | 80%
COc1ccc(N2CCN(C(=O)c3cc4c(=O)n(Cc5cccs5)ccc4nc3C)CC2)cc1 | 101%
